Assay results taken from the supplement of paper PMC6518042.

Test system: Pectobacterium parmentieri SCC3193
Assay: DuctApe activity index (growth/respiration on compound as sole nutrient source, blank-subtracted) (activity index (0-3)); higher = stronger utilization of the compound, active = 3 or more
Conditions: nutrient role (plate category): nitrogen
Procedure: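 Biolog Phenotype Microarray plates PM1, PM2A (carbon), PM3 (nitrogen) and PM4 (phosphorus/sulfur) inoculated with P. parmentieri SCC3193 in M9-C minimal salts medium with Biolog dye A, and read in the OmniLog for 46 h. Each well was tested in triplicate and the experiment was run twice. DuctApe computed a blank-subtracted activity index (AV, 0-3) from the mean curves; growth is positive at AV >= 3 and negative at AV <= 2.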

DuctApe activity index, inactive:
O=C(O)CC[C@@H](C(=O)O)N1C(=O)c2ccccc2C1=O [N-Phthaloyl-L-Glutamic acid] 0, NO [Hydroxylamine] 0, Cc1c[nH]c(=O)[nH]c1=O [Thymine] 0, Nc1cc[nH]c(=O)n1 [Cytosine] 0, NC(N)=O 0, CSCC[C@H](N)C(=O)N[C@@H](C)C(=O)O 0, O=c1cc[nH]c(=O)[nH]1 [Uracil] 0

Same assay, conditions: nutrient role (plate category): phosphate & sulphur

DuctApe activity index, inactive:
Nc1nc2c(ncn2[C@@H]2O[C@H](CO)[C@@H](O)[C@H]2OP(=O)(O)O)c(=O)[nH]1 [Guanosine 2`-Monophosphate] 2, O=S(=O)(O)CCO [2-Hydroxyethane Sulfonic acid] 1, O=P(O)(O)OC[C@H]1OC(O)C[C@@H](O)[C@@H]1O (stereo partly drawn) [2-Deoxy-D-Glucose 6-Phosphate] 1, Nc1ccc(S(=O)(=O)O)cc1 [p-Aminobenzene Sulfonic acid] 0, C[C@@H](OP(=O)(O)O)[C@H](N)C(=O)O [O-Phospho-L-Threonine] 2, O=P(O)(O)CP(=O)(O)O [Methylene Diphosphonic acid] 0, Nc1ncnc2c1ncn2[C@@H]1O[C@@H]2COP(=O)(O)O[C@H]2[C@H]1O [Adenosine 3`,5`-Cyclic Monophosphate] 0, NCCS [Cysteamine] 1, N[C@@H](CS(=O)O)C(=O)O [L-Cysteine Sulfinic acid] 0
